42 compounds from ChEMBL document CHEMBL3988442, “University of Dundee, Small-Polar-MMV Screening Library” (2021) can be followed below.

The test has as its target T1, Methionyl-tRNA synthetase, putative (Leishmania donovani (strain BPK282A1)) (UniProt E9BF75).
T1 sequence (whole entry): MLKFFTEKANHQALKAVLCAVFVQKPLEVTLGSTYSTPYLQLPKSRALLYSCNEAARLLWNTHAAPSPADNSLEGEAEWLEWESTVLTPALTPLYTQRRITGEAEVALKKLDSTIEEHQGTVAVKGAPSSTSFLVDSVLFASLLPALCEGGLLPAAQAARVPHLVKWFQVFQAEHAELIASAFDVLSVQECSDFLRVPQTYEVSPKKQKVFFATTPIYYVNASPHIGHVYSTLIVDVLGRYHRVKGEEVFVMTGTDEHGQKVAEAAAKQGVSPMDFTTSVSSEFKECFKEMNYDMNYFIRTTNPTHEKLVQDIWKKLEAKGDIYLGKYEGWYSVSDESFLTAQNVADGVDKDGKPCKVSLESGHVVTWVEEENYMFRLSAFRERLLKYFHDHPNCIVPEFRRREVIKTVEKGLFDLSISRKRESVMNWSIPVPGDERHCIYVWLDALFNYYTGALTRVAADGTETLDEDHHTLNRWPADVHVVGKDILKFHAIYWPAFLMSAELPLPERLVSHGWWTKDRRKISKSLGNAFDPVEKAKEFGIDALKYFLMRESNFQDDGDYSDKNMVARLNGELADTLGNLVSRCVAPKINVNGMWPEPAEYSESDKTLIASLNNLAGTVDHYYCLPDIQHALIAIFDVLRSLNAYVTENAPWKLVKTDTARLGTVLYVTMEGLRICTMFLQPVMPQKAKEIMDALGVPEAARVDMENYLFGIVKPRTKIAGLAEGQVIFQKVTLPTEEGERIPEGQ
The test can be described thus: Leishmania donovani Methionine tRNA synthetase (LdMetRS):v7. Dose response assay. The class given is functional. Also noted: conc 80 nM, time 150 minutes.

As to `Cc1nc(NCC(=O)O)c2c3c(sc2n1)CCC3`, the PXC50 runs as follows: (MAX_EFFECT 4.834605598) under 4; (MAX_EFFECT 5.289672544) under 4.
With `CNC(=O)CN(C)c1nc(C)nc2sc3c(c12)CCC3`, the PXC50 was under 4 (MAX_EFFECT 5.291005291) and under 4 (MAX_EFFECT 6.4).
Consider `O=C(NCC1CCCCC1)c1cc(=O)c2cc(F)cc(O)c2o1`, for which the PXC50 is under 4 (MAX_EFFECT 5.56621881) and under 4 (MAX_EFFECT 11.64274322).
Compound `CCn1cc(-c2cc(C(F)(F)F)nc(NC3CCCC3)n2)c(C)n1` had a PXC50 (MAX_EFFECT 6.788511749) of under 4 and a PXC50 (MAX_EFFECT 7.571801567) of under 4.
The compound `CNC(=O)CN(C)c1nc(-c2cccs2)nc2sc(C)c(C)c12` had a PXC50 (MAX_EFFECT 6.801007557) of under 4 and a PXC50 (MAX_EFFECT 6.870229008) of under 4.
On to `CC(C)C[C@H](N)COc1ccc(Cl)cc1C(=O)c1ccccc1`, for which the PXC50 (MAX_EFFECT 7.036247335) was under 4 and the PXC50 (MAX_EFFECT 9.316770186) is under 4.
`CC(=O)N1CCN(c2nc(C(F)(F)F)nc3sc(C)c(C)c23)CC1` returned a PXC50 (MAX_EFFECT 7.310704961) of under 4 and a PXC50 (MAX_EFFECT 8.093994778) of under 4.
For `Cc1c(-c2cc(C(F)(F)F)nc(N3CCC(N)CC3)n2)cnn1C`, the PXC50 runs as follows: (MAX_EFFECT 7.485604607) under 4; (MAX_EFFECT 8.133971292) under 4.
Consider `O=C(c1cnccn1)N1CCC(F)(F)C2(CCN(c3ccccn3)C2)C1` (centres undefined), for which the PXC50 by setting is: (MAX_EFFECT 7.962962963) under 4; (MAX_EFFECT 7.981220657) under 4.
For `NS(=O)(=O)c1ccc(Cl)cc1Cl`, the PXC50 is under 3 (MAX_EFFECT 7.991360691) and under 3 (MAX_EFFECT 11.97718631).
Consider `Cc1sc2nc(-c3cccnc3)nc(NCCOCCO)c2c1C`, for which the PXC50 was under 4 (MAX_EFFECT 9.042553191) and under 4 (MAX_EFFECT 9.844559585).
`CCOC(=O)N1CCN(c2nc(-n3nc(C)cc3C)nc3sc4c(c23)CCCC4)CC1`: the PXC50 was under 4 (MAX_EFFECT 10.41666667) and under 4 (MAX_EFFECT 12.71929825).
In the case of `Cc1nc(N2CCNC(=O)CC2C)c2c(-c3ccccc3)csc2n1` (centres undefined), the PXC50 runs as follows: (MAX_EFFECT 10.43256997) under 4; (MAX_EFFECT 12.34256927) under 4.
As to `Cc1nc(N(C)CCC(=O)O)c2cc(-c3ccccc3)sc2n1`, the PXC50 is under 4 (MAX_EFFECT 10.96256684) and under 4 (MAX_EFFECT 15.76086957).
Regarding `Cc1cc(N)n(-c2nc(C)nc3sc4c(c23)CCCC4)n1`, the PXC50 is under 4 (MAX_EFFECT 11.22994652) and under 4 (MAX_EFFECT 12.02185792).
For `Cc1cc2c(NC3CCCCC3)nc(-c3cccnc3)nc2s1`, the PXC50 is under 4 (MAX_EFFECT 17.08542714) and under 4 (MAX_EFFECT 19.41031941).
The compound `Nc1noc2ccc(-c3cnc4ccc(NC5CCOCC5)nn34)cc12` came in with a PXC50 (MAX_EFFECT 17.30279898) of under 4 and a PXC50 (MAX_EFFECT 20.1754386) of under 4.
`CCNc1cc(-c2ccccn2)nc(Nc2ccc(F)c(Cl)c2)n1` gave a PXC50 (MAX_EFFECT 18.84057971) of under 4 and a PXC50 (MAX_EFFECT 22.81449893) of under 4.
Turning to `COCCNc1nc(N2CCCC2)nc2sc3c(c12)CCCC3`, the PXC50 reads like this: (MAX_EFFECT 20.83333333) under 4; (MAX_EFFECT 36.40350877) under 4.
Take `CCNc1cc(-c2ccccn2)nc(Nc2ccc(OC)cc2)n1`: the PXC50 reads like this: (MAX_EFFECT 22.3255814) under 4; (MAX_EFFECT 23.54312354) under 4.
Consider `Nc1noc2ccc(-c3cnc4ccc(NC5CC5)nn34)cc12`, for which the PXC50 (MAX_EFFECT 22.39185751) was under 4 and the PXC50 (MAX_EFFECT 25.87719298) was under 4.
For `Cc1nc(NC2CCCC2)c2c3c(sc2n1)CCCC3`, the PXC50 reads like this: (MAX_EFFECT 28.64583333) under 4; (MAX_EFFECT 30.70175439) under 4.
On to `COCCNC(=O)c1ccc2ccc(N(C)CC3CC3)n2c1`, for which the PXC50 was under 4 (MAX_EFFECT 29.93197279) and under 4 (MAX_EFFECT 41.12149533).
`CN(C)C(=O)c1ccc2ccc(N3CCN(CC4CC4)CC3)n2c1`: the PXC50 is under 4 (MAX_EFFECT 43.08390023) and under 4 (MAX_EFFECT 51.58878505).
In the case of `CS(=O)(=O)N1CCN(c2ccc3ccc(C(=O)NCC4(CO)CCCC4)cn23)CC1`, the PXC50 is under 4 (MAX_EFFECT 45.93301435) and under 4 (MAX_EFFECT 48.99451554).
Regarding `CC(=O)N1CCN(c2ccc3ncc(-c4ccc5onc(N)c5c4)n3n2)CC1`, the PXC50 reads like this: (MAX_EFFECT 15.77608142) under 4; (MAX_EFFECT 16.66666667) under 4.
Regarding `CS(=O)(=O)Nc1cccc2c(=O)cc(C(=O)NCC3(O)CCCCC3)oc12`, the PXC50 runs as follows: (MAX_EFFECT 2.53968254) under 4; (MAX_EFFECT 4.743083004) under 4.
For `Cn1ncc2c(NCCO)nc(Nc3ccccc3)nc21`, the PXC50 reads like this: (MAX_EFFECT 42.26415094) under 4; (MAX_EFFECT 47.32824427) under 4; (MAX_EFFECT 49.56140351) under 4.
Regarding `CCc1[nH]c2c(CNc3nc(C)cc(NC)n3)cc(C)cc2c1C`, the PXC50 by setting is: (BOTTOM 0.67274626, HILLSLOPE 1.539733885, MAX_EFFECT 72.46376812, TOP 100.0) 4.25; (BOTTOM -0.906983609, HILLSLOPE 1.456210781, MAX_EFFECT 70.06802721, TOP 103.3868667) 4.22; (MAX_EFFECT 28.19614711) under 4.
Consider `CN1CCC(CNC(=O)c2ccc3ccc(N4CCN(S(C)(=O)=O)CC4)n3c2)CC1`, for which the PXC50 runs as follows: (BOTTOM 1.275548684, HILLSLOPE 2.230174864, MAX_EFFECT 66.02870813, TOP 65.69793646) 4.77; (BOTTOM -0.677256268, HILLSLOPE 1.919543897, MAX_EFFECT 70.20109689, TOP 75.47637091) 4.69.
As for `NS(=O)(=O)c1cccnc1Nc1cc(C(=O)N2CCC2)cc(C(F)(F)F)c1`, the PXC50 reads like this: (MAX_EFFECT 2.375296912) under 4; (MAX_EFFECT 5.755395683) under 4; (MAX_EFFECT -0.429184549) under 4.
In turn, `Cc1nc(CN(C)CC2CCCN2c2cccnn2)nc2ccccc12` (centres undefined) yielded a PXC50 (BOTTOM 6.94309251, HILLSLOPE 1.363298468, MAX_EFFECT 83.49834983, TOP 100.0) of 4.46; a PXC50 (BOTTOM 8.751319867, HILLSLOPE 2.615595336, MAX_EFFECT 78.85304659, TOP 100.0) of 4.21; a PXC50 (BOTTOM -1.910835363, HILLSLOPE 2.399208882, MAX_EFFECT 79.71014493, TOP 90.01694606) of 4.37.
In the case of `Cc1cc(C(F)(F)F)nc(N2CCN(Cc3nccn3C)CC2)n1`, the PXC50 runs as follows: (MAX_EFFECT 3.571428571) under 4; (MAX_EFFECT 6.313131313) under 4.
For the compound `Nc1noc2ccc(-c3cnc4ccc(NCCN5CCOCC5)nn34)cc12`, the PXC50 (MAX_EFFECT -0.438596491) is under 4 and the PXC50 (MAX_EFFECT -1.041666667) was under 4.
Take `CCCCOC(=O)CNc1nc(Nc2ccc(F)c(F)c2)nc2c1cnn2C`: the PXC50 is under 4 (MAX_EFFECT 18.05225653), under 4 (MAX_EFFECT 18.45493562) and under 4 (MAX_EFFECT 25.28301887).
With `Nc1nc(CSc2ccccn2)nc2sc3c(c12)CCCCC3`, the PXC50 by setting is: (MAX_EFFECT 34.13333333) under 4; (MAX_EFFECT 39.15343915) under 4.
`Cc1ncc(CCNc2nc(Nc3ccc(F)c(F)c3)nc3c2cnn3C)s1`: the PXC50 by setting is: (MAX_EFFECT 15.8490566) under 4; (MAX_EFFECT 21.03004292) under 4; (MAX_EFFECT 21.85273159) under 4.
Consider `COc1ccc(-c2nc3c([nH]2)CCNC3C(=O)O)c2ccc(C)nc12` (centres undefined), for which the PXC50 was determined as 4.17 (BOTTOM 1.718114205, HILLSLOPE 1.017534888, MAX_EFFECT 58.69565217, TOP 100.0); 4.25 (BOTTOM 3.702697872, HILLSLOPE 1.816429842, MAX_EFFECT 76.89768977, TOP 100.0); 4.33 (BOTTOM -10.20592251, HILLSLOPE 0.737543358, MAX_EFFECT 64.87455197, TOP 100.0).
Turning to `C[C@@H](CO)Nc1ccnc(Nc2cccc(C(F)(F)F)c2)n1`, the PXC50 (BOTTOM 1.593845471, HILLSLOPE 0.816282678, MAX_EFFECT 64.11214953, TOP 100.0) worked out at 4.29; the PXC50 (BOTTOM 3.003400849, HILLSLOPE 0.886139555, MAX_EFFECT 64.25619835, TOP 100.0) is 4.3; the PXC50 (BOTTOM -0.445089983, HILLSLOPE 0.824021196, MAX_EFFECT 60.35242291, TOP 100.0) is 4.26.
In the case of `NS(=O)(=O)c1ccc(Nc2ncccc2S(N)(=O)=O)cc1`, the PXC50 (MAX_EFFECT 6.072106262) is under 4, the PXC50 (MAX_EFFECT 13.21585903) was under 4 and the PXC50 (MAX_EFFECT 15.90909091) was under 4.
For the compound `NC(=O)c1cccnc1Nc1cccc(C(F)(F)F)c1`, the PXC50 was under 4 (MAX_EFFECT 7.210626186), under 4 (MAX_EFFECT 13.42975207) and under 4 (MAX_EFFECT 16.74008811).
Turning to `CC(C)(N)c1cc(Cl)cc(Cl)c1`, the PXC50 was under 3 (MAX_EFFECT 14.47084233) and under 3 (MAX_EFFECT 21.86311787).
